# Assay outcomes (PubChem BioAssay)
# Nrf2 block: blocks Nrf2 signaling; A549 ARE-Fluc reporter, luciferase luminescence, 18-24 h; Potency, µM (series often up to 46 µM), usual class: inhibitors; hit rate 2.1% among 360,000; note: nearly all actives have a fitted effect of over 60% in size
#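 A549 ARE_Fluc cells, 5000/well, 5% FBS OPTI-MEM; compounds in dose-response, 18-24 h at 37 °C/5% CO2; CellTiter-Fluor viability read (Ex 405/Em 525), then BugLite luciferase luminescence = Nrf2 activity.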
# Nrf2 activator: activates Nrf2 signaling; AREc32 ARE-luciferase reporter (MCF7-derived line), luminescence, 24 h; Potency, µM (series often up to 46.1 µM), hits mostly activators; hit rate 0.31% among 410,000; AID 624171; note: nearly all actives have a fitted effect of over 65% in size
#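 ARE activation measured as luciferase luminescence (Steady-Glo, 30 min RT) in AREc32_Fluc cells after 24 hr compound exposure at 37 deg C, 5% CO2; cells seeded overnight at 1000/well in OPTI-MEM, 5% FBS.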
# mIDH1 inhibitor: human IDH1 R132H inhibition; hit rate 0.093% among 390,000; IDH1-R132H enzyme, NADPH consumption, diaphorase/resazurin fluorescence; Potency, µM (series often up to 76.6 µM), usual class: inhibitors; O75874; note: nearly all actives have a fitted effect of over 65% in size
# Target sequence (O75874 whole entry R132H, stated change not applied): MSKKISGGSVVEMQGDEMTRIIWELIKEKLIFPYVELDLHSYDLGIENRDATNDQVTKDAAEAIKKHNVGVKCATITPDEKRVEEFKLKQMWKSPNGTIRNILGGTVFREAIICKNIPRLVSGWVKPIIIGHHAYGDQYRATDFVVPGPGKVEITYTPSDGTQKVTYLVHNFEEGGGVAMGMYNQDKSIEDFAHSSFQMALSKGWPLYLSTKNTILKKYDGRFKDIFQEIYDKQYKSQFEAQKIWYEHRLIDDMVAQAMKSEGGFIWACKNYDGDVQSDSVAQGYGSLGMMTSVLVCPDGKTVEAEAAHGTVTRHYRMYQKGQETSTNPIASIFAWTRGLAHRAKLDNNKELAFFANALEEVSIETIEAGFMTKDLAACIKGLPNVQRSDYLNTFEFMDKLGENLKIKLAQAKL
#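 IDH1-R132H (0.5 ug/mL dispensed) in pH 7.5 Tris buffer was preincubated 30 min with compound, then given a substrate mix of 0.016 mM NADPH and 2 mM alpha-KG for 80 min at room temperature; remaining NADPH was read by diaphorase/resazurin fluorescence.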
# ELG1 repair inh: blocks ELG1-dependent DNA repair in HEK293T cells; hit rate 2.3% among 330,000; AID 504467; Potency, µM (titrated, usually from 46.1 µM), actives largely listed as inhibitors; HEK293T ELG1-luciferase reporter, luminescence, 16 h; DNA damage induced by 5-fluorouridine; note: nearly all actives have a fitted effect of over 55% in size
#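 Step one: seed 2,000 cells per well. Step two: pin-transfer compound or DMSO alongside 5-fluorouridine. Step three: incubate 16 hr, 37 °C, 5% CO2. Step four: add ONE-Glo, wait 30 min, read luminescence.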
# A549 viability: counter-screen for Nrf2 inhibitors: cytotoxicity in A549 cells; A549 ARE-Fluc cells, CellTiter-Fluor viability, 18-24 h; Potency, µM (titrated, usually from 46 µM), hits mostly inhibitors; hit rate 0.16% among 390,000
#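 A549 ARE-Fluc cells in 5% FBS OPTI-MEM, 5000 cells/well, rested 2 h then exposed to compounds in concentration-response for 18-24 h at 37 °C. Viability by CellTiter-Fluor fluorescence (Ex 405/Em 525) after 30 min; luciferase luminescence (BugLite, 15 min, RT) read afterwards.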
# Hits are given with their value; i = inactive; ? = inconclusive; nt = not tested or not shown; [ ] = remark or other dose. The list is not random: actives were taken first. Their share in the collection is about 3.8%. Calls come from the whole dose curve; as a rule, active = well fitted curve in the direction sought with a large enough effect; inconclusive = small, poorly fitted or top-dose-only effect, or another doubt; inactive = no such curve, though single readings can be large; an effect the other way counts as inactive or inconclusive.
SMILES,Nrf2 block,Nrf2 activator,mIDH1 inhibitor,ELG1 repair inh,A549 viability
COc1cc(F)c(S(=O)(=O)N2CCN(S(=O)(=O)c3cccc(N)c3)CC2)c(F)c1,i,nt,nt,nt,i
COC(=O)c1c(NC(=O)c2nc3nc(C)cc(C(F)F)n3n2)sc2c1CCC2,?,i,i,23µM,i
COc1ccc(N2CC(C(=O)Nc3ccccc3C(=O)NCc3ccco3)CC2=O)cc1 (stereo not given),i,i,i,?,i
c1c[nH]c(CNc2ncnc3ccc(-c4ccc5c(c4)OCO5)cc23)n1,i,nt,nt,nt,i
C=CCn1c(SCCN)nnc1-c1cccc(S(=O)(=O)N2CCOCC2)c1,i,i,i,nt,i
CN(C)S(=O)(=O)c1ccc2c(c1)Cc1cc(S(=O)(=O)N(C)C)ccc1-2,i,i,i,2.3µM,i
COc1cccc(/C=C/C(=O)OCC(=O)c2c[nH]c3ccccc23)c1,i,i,i,?,i
CCC(C(=O)NCCc1ccc(C)cc1)n1nc(C)c2c(C)n(-c3ccccc3)nc2c1=O (stereo not given),16µM,i,i,i,i
CC(C)CCNC(=O)CN(C(=O)CCC(=O)Nc1nccs1)C1CCCCC1,i,i,i,i,i
CC1CN(S(=O)(=O)c2cccc(C(=O)N3CCC(C(N)=O)CC3)c2)CC(C)O1 (stereo not given),i,i,i,i,i
CCC(C)Sc1cc(-c2nc3ccc(C)cn3c2NCc2ccccc2)ccc1OC (stereo not given),21µM,i,i,nt,16µM
COC(=O)CSc1nnc(COc2cccc3ccccc23)o1,i,i[9.22 µM],i,i,i
Cn1c(=O)c2c(nc(NCc3ccc4c(c3)OCO4)n2Cc2ccccc2)n(C)c1=O,nt,i,i,16.4µM,?
Cc1c(-c2ccc(Cl)cc2)c(=O)oc2c(CN3CCN(CCO)CC3)c(O)ccc12,nt,i,i,nt,i
CCc1nc(Nc2ccc(N3CCN(C(C)=O)CC3)cc2)c2oc3ccccc3c2n1,?,i,i,9.2µM,i
COc1ccc2c(c1)c1nc3n(c(=O)c1n2CC(=O)Nc1ccccc1)CCCS3,i,i,i,?,i
CCc1ccc(C(=O)Nc2ccc(OC)c(S(=O)(=O)N3CCCCC3)c2)cc1,7.31µM,i,i,?,i
CCn1cc(C(=O)NC2CCCCCC2)c(=O)c2ccc(C)nc21,i,i,i,i,i
O=C(/C=C/c1ccco1)OCC(=O)c1ccc(OC(F)F)cc1,i,?,i,?,i
COc1ccc2c(c1)CC(NC(=O)Nc1ccc(NC(C)=O)cc1)CO2 (stereo not given),nt,i,i,nt,i
O=S(=O)(c1ccc(SCCOc2ccc(Cl)cc2)nc1)N1CCCC1,18.4µM,i,i,?,i
CCCS(=O)(=O)c1nc(S(=O)(=O)c2ccc(C)cc2)c(NCCCOC(C)C)s1,i,i,nt,nt,i
NS(=O)(=O)c1ccc(NC(=S)Nc2ccc(S(=O)(=O)N3CCCC3)cc2)cc1,i,i,i,i,i
O=[N+]([O-])c1ccc(-c2nc(-c3cccs3)c(-c3cccs3)[nH]2)cc1,?,i,i,21µM,?
COc1cccc(-c2nc(NC3CCCC3)c3ccccc3n2)c1O,?,i,i,23.1µM,?
SMILES,Nrf2 block,Nrf2 activator,mIDH1 inhibitor,ELG1 repair inh,A549 viability
COc1ccc(-n2ccn(Cc3ccccc3C)c(=O)c2=O)cc1,i,i,i,nt,i
CC(C)(C)[C@H]1COC(=O)[C@@H](Cc2ccc(F)cc2)CC/C=C/C[C@@H](CC(=O)N[C@H](CO)Cc2ccccc2)C(=O)N1,i,i,i,i,i
COc1cccc(/C=N/NC(=O)c2cc3cc([N+](=O)[O-])ccc3s2)c1O,15µM,i,i,?,?
COc1ccccc1N(C)S(=O)(=O)c1ccc(C(=O)Nc2ccncc2)cc1,?,i,i,12µM,i
O=C(c1ccc2c(c1)OCCO2)N(Cc1cccnc1)c1nc2c(F)cc(F)cc2s1,nt,i,i,nt,i
COc1ccc(C(=O)N/N=C/c2ccc(OC)c(CN3CCN(c4ccc(F)cc4)CC3)c2)cc1,i,i,i,20.6µM,i
Cc1ccc(C2c3[nH]c4ccccc4c3CCN2C(=O)CCc2ccccc2)cc1 (stereo not given),nt,i,i,nt,i
CCOC(=O)N1CCC(NC(=O)c2ccc3c(c2)N=C(CC)c2cc(C)ccc2S3)CC1,23µM,i,i,?,i
Cc1ccc(-c2cc(C(=O)N(C)Cc3cnn(C)c3C)c3cc(Br)ccc3n2)cc1,?,i,i,5.8µM,?
O=c1c2c(-c3cccs3)csc2ncn1/N=C/c1ccc(OC(F)F)cc1,9.2µM,i,i,i,?
NS(=O)(=O)c1ccc(CCNC(=O)CN2CCC(Cc3ccccc3)CC2)cc1,21µM,i,i,?,i
O=C(OCC(=O)N1N=C(c2ccc(Cl)cc2)CC1c1ccco1)c1cccnc1 (stereo not given),?,20µM,i,?,i
CCCCCc1ccc(OCCCC[n+]2ccccc2)c(CCCCC)c1,18µM,i,i,13µM,?
CSc1ncc(C(=O)Nc2c(C)cccc2C)c(-c2ccccc2)n1,?,i,i,nt,i
CC(=O)c1ccccc1NS(=O)(=O)c1cc2c(cc1C)NC(=O)CO2,nt,i,i,nt,i
COc1cccc(-n2c(=O)c3c(C)c(C)sc3n(CC(=O)Nc3ccccc3OC)c2=O)c1,i,i,nt,nt,i
COc1cc(-c2nc(-c3ccccc3)c(-c3ccc(F)cc3)[nH]2)cc2c1OCO2,i,i,i,?,i
O=C(Nc1cc(-c2nc3ncccc3o2)ccc1Cl)c1cccs1,i,6.31µM,i,i,i
Cc1cccc(Cn2c(O)c(N=NC(=S)Nc3ccccc3F)c3ccccc32)c1,5.8µM,i,i,3.66µM,?
c1ccc(C[n+]2ccc3ccccc3c2)cc1,?,i,i,nt,i
COc1ccc(Cc2[nH]n3c(=O)cc(C(C)C)nc3c2-c2ccccc2)cc1,12µM,i,i,8.2µM,?
CC(=O)c1nnn(-c2nc(C#N)nc(N3CCOCC3)n2)c1C,i,nt,nt,nt,i
Cc1ccc(NC(=O)CSc2nnc(C3CC3)n2C)cc1S(=O)(=O)N1CCCCC1,15µM,i,i,i,i
Cc1cc(C)n(CC(=O)N/N=C/c2cc([N+](=O)[O-])ccc2O)n1,?,i,i,?,i
